From article PMC5913336, “True equilibrium measurement of transcription factor-DNA binding affinities using automated polarization microscopy”

biological target: T1, EcR (Drosophila melanogaster, UniProt P34021 251-348); test: FP; 33 mM phosphate pH 7.0, 90 mM NaCl, 0.01% Tween 20, 0.1 mM DTT, 0.5% agarose; room temperature; conditions: tags: N-GST (pGEX-6P-1, kept); dsDNA, one strand shown
T1 sequence: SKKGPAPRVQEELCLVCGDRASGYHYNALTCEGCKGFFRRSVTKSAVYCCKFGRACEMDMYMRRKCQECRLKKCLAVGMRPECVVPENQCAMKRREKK

Q: GACTGACCCCTAC was tested. Which binding signal did it give?
A: The binding signal was 2.46 Kd / Kd of best base at the position.

Q: Which binding signal does the source give for GAATGACCCATAC here?
A: Its binding signal is 2.6 Kd / Kd of best base at the position.

Q: GAATGACCCGTAC was tested. Which binding signal did it give?
A: Its binding signal is 2.06 Kd / Kd of best base at the position.

Q: How did the binding signal turn out when GAATGCCCCCTAC was run?
A: Its binding signal is 3.38 Kd / Kd of best base at the position.

Q: GAATGACCCCTAA was tested. Which binding signal did it give?
A: Its binding signal is 1.25 Kd / Kd of best base at the position.

Q: Which binding signal does the source give for GAATGACCCCTAT here?
A: Its binding signal is 1.25 Kd / Kd of best base at the position.

Q: With GAATGTCCCCTAC as the sequence, how does the binding signal read?
A: The binding signal was 6.26 Kd / Kd of best base at the position.

Q: Which binding signal does the source give for GAATGACCCCCAC here?
A: Its binding signal is 1.69 Kd / Kd of best base at the position.

Q: Which binding signal does the source give for GAATGACCCCTAG here?
A: Its binding signal is 1.29 Kd / Kd of best base at the position.

Q: Which Kd does the source give for GAATGACCCCTAC here?
A: Its Kd is roughly 23.7 nM.

Q: For GAATGACCCCTCC, which binding signal is on record?
A: The binding signal was 1.29 Kd / Kd of best base at the position.

Q: GAGTGACCCCTAC was tested. Which binding signal did it give?
A: Its binding signal is 1.99 Kd / Kd of best base at the position.

Q: GATTGACCCCTAC was tested. Which binding signal did it give?
A: Its binding signal is 1.87 Kd / Kd of best base at the position.

Q: How did the binding signal turn out when GAATTACCCCTAC was run?
A: The binding signal was 11.6 Kd / Kd of best base at the position.

Q: Which binding signal does the source give for GAATGAGCCCTAC here?
A: The binding signal was 12.7 Kd / Kd of best base at the position.

Q: Which binding signal does the source give for GAAGGACCCCTAC here?
A: The binding signal was 10 Kd / Kd of best base at the position.

Q: How did the binding signal turn out when GAATGATCCCTAC was run?
A: Its binding signal is 9.3 Kd / Kd of best base at the position.

Q: For GAATGACCCCAAC, which binding signal is on record?
A: The binding signal was 1.46 Kd / Kd of best base at the position.

Q: How did the binding signal turn out when GAATGAACCCTAC was run?
A: Its binding signal is 1.84 Kd / Kd of best base at the position.

Q: With GCATGACCCCTAC as the sequence, how does the binding signal read?
A: Its binding signal is 2.1 Kd / Kd of best base at the position.

Q: For GAATGACCCCGAC, which binding signal is on record?
A: Its binding signal is 1.46 Kd / Kd of best base at the position.

Q: GAATGACCCTTAC was tested. Which binding signal did it give?
A: Its binding signal is 1.59 Kd / Kd of best base at the position.

Q: How did the binding signal turn out when GGATGACCCCTAC was run?
A: The binding signal was 1.78 Kd / Kd of best base at the position.

Q: For GAATGACCCCTGC, which binding signal is on record?
A: Its binding signal is 1.47 Kd / Kd of best base at the position.

Q: AAATGACCCCTAC was tested. Which binding signal did it give?
A: Its binding signal is 1.94 Kd / Kd of best base at the position.

Q: GAATAACCCCTAC was tested. Which binding signal did it give?
A: The binding signal was 3.47 Kd / Kd of best base at the position.

Q: How did the binding signal turn out when GAAAGACCCCTAC was run?
A: The binding signal was 8.21 Kd / Kd of best base at the position.

Q: For GAATGACCACTAC, which binding signal is on record?
A: Its binding signal is 5.04 Kd / Kd of best base at the position.

Q: With GAATGACCTCTAC as the sequence, how does the binding signal read?
A: The binding signal was 1.03 Kd / Kd of best base at the position.

Q: With CAATGACCCCTAC as the sequence, how does the binding signal read?
A: The binding signal was 1.8 Kd / Kd of best base at the position.

Q: For GAACGACCCCTAC, which binding signal is on record?
A: Its binding signal is 3.06 Kd / Kd of best base at the position.

Q: How did the binding signal turn out when GAATGACTCCTAC was run?
A: The binding signal was 7.37 Kd / Kd of best base at the position.

Q: How did the binding signal turn out when GAATGACACCTAC was run?
A: Its binding signal is 4.55 Kd / Kd of best base at the position.

Q: Which binding signal does the source give for GAATGACGCCTAC here?
A: The binding signal was 19.5 Kd / Kd of best base at the position.

Q: Which binding signal does the source give for GAATGACCGCTAC here?
A: Its binding signal is 2.37 Kd / Kd of best base at the position.

Q: How did the binding signal turn out when TAATGACCCCTAC was run?
A: Its binding signal is 1.83 Kd / Kd of best base at the position.

Q: For GTATGACCCCTAC, which binding signal is on record?
A: The binding signal was 1.76 Kd / Kd of best base at the position.

Q: Which binding signal does the source give for GAATGACCCCTTC here?
A: The binding signal was 1.34 Kd / Kd of best base at the position.

Q: For GAATCACCCCTAC, which binding signal is on record?
A: The binding signal was 9.57 Kd / Kd of best base at the position.
